Only some compounds are listed: those with a hit (about 3.8% of all), similar ones and a draw of the others.
HSF-1 act – increases HSF-1 driven luciferase reporter signal; NIH3T3-HGL HSF-1 luciferase reporter, MG132, 8 h; 100% = twice DMSO control signal; activation, % at 9 µM; 300,000 tested, 1.7% active;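 active means mean replicate activation of at least 50% with a set share of replicates each reaching 50%; inconclusive means only one of those two conditions met; inactive means mean below 50% and too few replicates reaching it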
Wnt act – activators of Wnt/beta-catenin signaling. Wnt/beta-catenin reporter cell assay, activator, plate reader. activation, % at 9.35 µM. 300,000 tested, 1.2% active; in the data active means activation above about 30%, passing the limit was not always enough; inconclusive means no clear call, values can overlap the other calls
HSF1 inh – HSF1 inhibition. NIH3T3-HGL HSE-luciferase, MG132-induced, luminescence 8 h; active compounds read low. 300,000 tested, 0.77% active. activity change, negative = inhibition, % at 7.5 µM (by protocol);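 active means more than half of replicate wells show activity change below -50%, luminescence cut by over half; inconclusive means some wells, but at most half, below -50%; inactive means no replicate well below -50%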;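 further: luciferase reports HSF-1 transcriptional activity via heat shock element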
esBAF inh – blocks esBAF chromatin remodeling in mouse ES cells; 350,000 tested, 2% active; AID 602393; Bmi1-luciferase knock-in reporter, 24 h; 100% = twice the neutral-well signal; reporter increase, % at 12.5 µM; in the data active means activation above about 40%; inconclusive means no clear call, values can overlap the other calls;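 further: a rise in the Bmi1 reporter signal indicates esBAF inhibition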
MITF act – MITF TRPM1 promoter activation in melanoma cells; SK-MEL-5 TRPM1-promoter luciferase, 24 h; % of positive control, neutral wells = 0; activation, % at 12.5 µM; 300,000 tested, 0.75% active; AID 588334;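 active means mean activation of at least 80% with every replicate also reaching 80%; inconclusive means mean reaches 80% but some replicate falls short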
Each line names hits and unclear results; the compound was inactive in the other large screens.

COc1cccc(-c2cn(CC[C@@H]3CC[C@@H](NC(=O)CN(C)C)[C@@H](CO)O3)nn2)c1	none (no result: HSF-1 act, Wnt act, HSF1 inh, MITF act)
CC(C)(C)NC(=O)CN(C(=O)CCC(=O)Nc1nccs1)c1ccc2c(c1)OCCO2	none
Cc1nnc(NC(=O)c2ccccc2-c2ccccc2C(=O)O)s1	none (no result: esBAF inh)
CN(c1ccccc1)S(=O)(=O)c1nnc(NC(=O)COc2ccccc2)s1	none
COc1ccc(-c2noc(CCc3ccccc3)n2)cc1	esBAF inh 57
O=C1NC(c2ccccn2)Nc2sc3c(c21)CCC3 (stereo not drawn)	esBAF inh 66, MITF act inconclusive (no result: Wnt act)
COc1cccc(NC(=O)c2ccco2)c1	esBAF inh 60 (no result: Wnt act)
O=C(C[C@H]1CC[C@H](NC(=O)Nc2ccccc2F)[C@@H](CO)O1)NCc1ccc(Cl)cc1	none (no result: HSF-1 act, Wnt act, HSF1 inh, MITF act)
COc1ccccc1/C=C/C(=O)NC(=S)Nc1ccccn1	HSF-1 act 65 (no result: MITF act)
C[C@H](CO)N1C[C@H](C)[C@H](CN(C)C(=O)NC2CCCCC2)OCCCC[C@H](C)Oc2ccc(NS(C)(=O)=O)cc2C1=O	none (no result: HSF-1 act, Wnt act, HSF1 inh, MITF act)
O=C(NC1CCCCC1)c1ccc(-c2cn[nH]c2)c2ccoc12	esBAF inh 53.1 (no result: HSF-1 act, HSF1 inh, MITF act)
Cn1c(=O)[nH]c(=O)c2c1nc1n2CCN1Cc1ccccc1	none (no result: Wnt act)
CO[C@H]1CN(C)C(=O)c2cc(NC(=O)C3CCCC3)ccc2OC[C@H](C)N(C(C)=O)C[C@@H]1C	none (no result: HSF-1 act, Wnt act, HSF1 inh, MITF act)
COc1cccc(-n2cc(-c3ccc(F)cc3)[nH]c2=S)c1	esBAF inh 54.9
CCCCCn1c(Sc2ncccn2)nc2c1c(=O)[nH]c(=O)n2C	none
COc1ccc(CN2C[C@H](O)COC[C@H]3O[C@@H](CC(=O)NCCN4CCCC4)CC[C@@H]32)cc1	none (no result: HSF-1 act, Wnt act, HSF1 inh, MITF act)
COc1ccc(S(=O)(=O)Nc2cccc3c2O[C@@H](CN(C)Cc2ccc(C(=O)Nc4ccccc4N)cc2)[C@@H](C)CN([C@@H](C)CO)C3=O)cc1	none (no result: HSF-1 act, Wnt act, HSF1 inh, MITF act)
Cc1[nH]c2ccccc2c1/C=N/Nc1nc(N2CCCCC2)nc(N2CCCCC2)n1	none (no result: esBAF inh)
CN(C)c1ccc(C(=O)OCC(=O)N2CCCCCC2)cc1	esBAF inh 47
Cc1cc(C)c2cc(C(=O)N(C)C3CCN(C)CC3)[nH]c2c1	HSF-1 act 55 (no result: esBAF inh, MITF act)
O=c1c2cc(N3CCOCC3)ccc2[nH]c(=S)n1Cc1ccccn1	HSF-1 act 67 (no result: Wnt act, esBAF inh, MITF act)
COc1ccc2nc(SCC(=O)C(C)(C)C)[nH]c2c1	Wnt act 41 (no result: esBAF inh)
C[C@H](CO)N1C[C@H](C)[C@@H](CN(C)C(=O)Nc2ccc(C(F)(F)F)cc2)Oc2ncc(C#C[C@@H](C)O)cc2C1=O	none (no result: HSF-1 act, Wnt act, HSF1 inh, MITF act)
Cc1ccc(NC(=S)Nc2cccc3cnccc23)c(C)c1	HSF-1 act 73
CCC(=O)N1[C@@H]2c3ccc(-c4cncnc4)c(=O)n3C[C@H]1[C@H](CO)[C@H]2C(=O)N1CCc2ccccc2C1	none (no result: HSF-1 act, Wnt act, HSF1 inh, MITF act)
O=C(CC1CC1)Nc1ccc2c(c1)[C@H]1C[C@@H](CC(=O)NC3CCCCC3)O[C@H](CO)[C@H]1O2	none (no result: HSF-1 act, Wnt act, HSF1 inh, MITF act)
O=C(C=Cc1ccccc1)c1cccs1	none (no result: HSF-1 act, HSF1 inh, esBAF inh)
Cc1nc(CSc2nnc(N)s2)cs1	none (no result: esBAF inh)
COc1cc(NCCCC(C)N)c2ncccc2c1 (stereo not drawn)	none (no result: Wnt act)
c1ccc(CN=C2NN=C(c3ccccc3)CS2)cc1	esBAF inh 46
Cc1ccc(-n2nc3c(=O)n(C(C)C(=O)NCc4ccccc4Cl)nc(C)c3c2C)cc1 (stereo not drawn)	HSF-1 act 69
O=C(Nc1ccc(NC(=O)c2cccs2)cc1)c1ccccc1	esBAF inh 48
O=C(Nc1ccc(CSc2ccccc2)cc1)c1ccco1	esBAF inh 52
COc1ccc(Cn2nnc(C(=O)Nc3ccc4c(c3)OCCO4)c2N)cc1Br	none
COc1ccc(CC(C)Nc2cccc(SC)c2)cc1 (stereo not drawn)	HSF1 inh -59 (no result: MITF act)
O=C(COC(=O)c1ccccc1[N+](=O)[O-])c1ccc2c(c1)OCO2	HSF1 inh -66
CCOC(=O)C(=O)Nc1ccc(OCc2ccccc2)cc1	none
Cc1cc(C)n(-c2ccc(C(=O)Nc3ccc4c(c3)OCCO4)cc2)n1	esBAF inh 56 (no result: Wnt act)
COC(=O)c1ccc2nc(NC(=O)C(C)(C)C)sc2c1	HSF1 inh -55 (no result: esBAF inh)
C[C@@H]1CN([C@@H](C)CO)C(=O)Cc2cc(NC(=O)NC3CCCCC3)ccc2O[C@H]1CN(C)C(=O)Nc1ccccc1	none (no result: HSF-1 act, Wnt act, HSF1 inh, MITF act)
C/C(=N\NC(=O)c1cc(C(C)C)[nH]n1)c1ccncc1	none
COc1ccc(CNC(=O)c2ccc(CS(=O)(=O)c3ccc(OC)cc3)o2)cc1	none (no result: HSF-1 act, HSF1 inh, MITF act)
C[C@@H]1CN([C@H](C)CO)C(=O)c2cc(NC(=O)Cc3ccccc3)ccc2O[C@H]1CN(C)Cc1ccccc1	none (no result: HSF-1 act, Wnt act, HSF1 inh, MITF act)
O=C(Nc1ccccc1F)N[C@@H]1C=C[C@H](CC(=O)N2CCCCC2)O[C@H]1CO	none (no result: HSF-1 act, Wnt act, HSF1 inh, MITF act)
CC1CN(C)C(C)CC1OC(=O)C(c1ccccc1)c1ccccc1 (stereo not drawn)	none (no result: MITF act)
CN(Cc1ccccc1)c1nc(N)c([N+](=O)[O-])c(NCc2ccccc2)n1	HSF-1 act 67.1 (no result: Wnt act, esBAF inh)
CCCNC(=O)C[C@@H]1CC[C@H]2[C@H](COc3ccc(NC(=O)CC)cc3C(=O)N2C)O1	none (no result: HSF-1 act, Wnt act, HSF1 inh, MITF act)
COc1cccc(NC(=O)c2nnn(Cc3ccc(Br)cc3F)c2N)c1	HSF-1 act 70
O=C(Nc1ccc(Cc2ccncc2)cc1)c1ccc([N+](=O)[O-])o1	HSF-1 act 144
CN(Cc1ccc(Cl)cc1)C(=O)c1ccc(S(=O)(=O)NCc2ccco2)cc1	none (no result: HSF-1 act, HSF1 inh)
Cc1ccc(S(=O)(=O)N2CCN(C(=O)c3cccc(F)c3)CC2)cc1	HSF1 inh -53.5 (no result: esBAF inh)
Cc1ccc(CN2CCN(CC(=O)N=Nc3c(O)[nH]c4ccccc34)CC2)cc1	none (no result: Wnt act, esBAF inh)
CCN(CC(=O)c1c(N)n(C)c(=O)n(C)c1=O)c1cccc2ccccc12	HSF-1 act 85
O=c1c2ccccc2oc2ccc(-c3ccc4[nH]ccc4c3)cc12	MITF act 113
O=C(CN1CCN(Cc2ccccc2Cl)CC1)N=Nc1c(O)[nH]c2ccccc12	HSF-1 act 52 (no result: esBAF inh)
CCN(CCN(C)C)C(=O)C1CCN(S(=O)(=O)c2c(C)noc2/C=C/c2ccccc2F)CC1	none
COc1cccc(/C=C2\Oc3ccc(O)cc3C2=O)c1O	Wnt act 38
CCCNC(=O)N1[C@@H](CO)[C@@H](c2ccccc2)[C@@H]1CNC(=O)c1ccc(F)cc1	none (no result: HSF-1 act, Wnt act, HSF1 inh, MITF act)
Cc1ccc(C(=O)OCC(=O)Nc2cc(Cl)ccc2C#N)o1	none (no result: HSF-1 act, HSF1 inh, MITF act)

Compound activity (PubChem BioAssay)
